In PubChem BioAssay AID720493 (The Scripps Research Institute Molecular Screening Center, 2013):
The list shows a part of the results. Values without a mark were called inactive.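 How the source made its calls: active means compounds that raise the fluorescence signal in this interference counterscreen, with EC50 at or below 10 µM; inactive means the rest.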

Experiment: EDANS-DABCYL fluorescence interference, concentration series, dose response, artefact control for kallikrein-7 zymogen activator project, biochemical, fluorescence intensity, triplicate (AID 720493);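 further: intact quenched peptide substrate alone read at 355 nm excitation and 520 nm emission; signal is fluorescence gain from T0 to T4 after four hours at room temperature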
Settings: EDANS-DABCYL peptide fluorescence interference, no enzyme

| SMILES | EC50 [µM] |
| --- | --- |
| O=c1c(-c2ccccc2)coc2c(CN3CCOCC3)c(O)ccc12 | > 69.5 |
| O=C(OC1CCOC1=O)c1ccc(-c2nc3ccccc3s2)s1 (stereo not drawn) | > 69.5 |
| COC(=O)C1=NN(c2ccccc2)C2C(=O)N(c3ccccc3OC)C(=O)C12 (stereo not drawn) | > 69.5 |
| COc1c(N2CCN(C(=S)Nc3ccccc3F)C(C)C2)c(F)cc2c(=O)c(C(=O)O)cn(C3CC3)c12 (stereo not drawn) | > 69.5 |
| COc1cccc2sc3cc(NCC[C@@H]4CCCN4C)ccc3c(=O)c12 | > 69.5 |
| O=C(Oc1c(-c2ccco2)oc2ccccc2c1=O)c1cccnc1 | 21.2 |
| Cc1cccc(C)c1NC(=O)C(c1ccccc1)N1CC(=O)Nc2ccccc21 (stereo not drawn) | > 69.5 |
| CN(C(=O)c1cc2c(=O)n3ccccc3nc2s1)C1CCCCC1 | > 69.5 |
